Reference: PubChem BioAssay (NCI)
The panel holds about 83,000 compounds, 20% with a hit somewhere; the sample as a whole holds those more often.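 Step 1: grow cells in 96-well plates. Step 2: add test compound at a single concentration. Step 3: incubate 48 h. Step 4: record percent growth.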 A number with no mark means an inactive call. Activity calls are given as the source filed them. How the source made its calls: active means growth percent below 10; inactive means the rest.

system: OVCAR-8 ovarian; experiment: NCI-60 one-dose screen, 48 h (100 = growth as untreated, 0 = no growth, -100 = all killed); settings: 10 µM unless noted

Structure (SMILES)	growth [%]
O=C(c1ccccc1)c1ccco1	98.2
CCC(=O)Nc1ccccc1C#C/C=C\C#Cc1ccccc1C(F)(F)F	106
COc1cc(C2C=C(c3ccc(C)cc3)Nc3nc(SC)[nH]c(=O)c32)ccc1Oc1ccnc2cc(Cl)ccc12 (stereo not drawn)	83.4
Cc1cc(N2CCOCC2)nc(N2CCOCC2)n1	104
Cc1cc(C)n(C(=O)c2nn(-c3ccc(Cl)cc3)cc2O)n1	26.3
COc1ccc(-c2nn(-c3ccccc3)cc2/C=C2\SC(=S)N(CCc3ccc(O)cc3)C2=O)cc1	86.5
CCN(CC)c1ccc(CN(CC(=O)c2ccc(Cl)c(Cl)c2)Cc2ccccc2)cc1	100

system: OVCAR-5 ovarian; experiment: as above; settings: 10 µM unless noted

Structure (SMILES)	growth
C=C1c2c(C)nn(-c3ccc(C#CCOC4OC(CO)C(O)C(O)C4O)cc3)c2N(C)C23C[C@H]1C1(C)c4c(C)nn(-c5ccc(C#CCOC6OC(CO)C(O)C(O)C6O)cc5)c4N(C)C(C)(C[C@H]12)C3 (stereo partly drawn)	51%
[O-]/[N+](=C\C=C\c1ccccc1)c1ccccc1	107%
CN1CCN(Cc2ccc(NC(=O)c3[nH]ncc3Nc3ccnc4ccnn34)cc2)CC1	94%
CCCOc1ccc2c(c1)CC[C@@H]1[C@@H]2CC[C@@]2(C)[C@H]1CC[C@]2(C)O	76.7%
COc1ccc(C2=NN(C(=O)c3cc(OC)c(OC)c(OC)c3)C(c3ccc(C#N)cc3)C2)cc1OC (stereo not drawn)	58.8%
CO[C@H]1CC(O[C@@H]2/C(C)=C/C[C@@H]3C[C@@H](C[C@]4(CC[C@H](C)[C@@H](C5CCCCC5)O4)O3)OC(=O)[C@@H]3C=C(C)/C(=N/O)[C@H]4OC/C(=C\C=C\[C@@H]2C)[C@]43O)O[C@@H](C)C1O (stereo partly drawn)	-83% (active)
